# Source: PubChem BioAssay (NCI)
# This is part of a sample that, as a whole, favours compounds with a hit. Of some 83,000 tested, about 20% had one in any assay.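 In brief: 96-well plates, 48 h treatment, single concentration, percent growth endpoint.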 Activity calls are given as the source filed them. The calls were made as follows: active = growth percent below 10; inactive = the rest.
# Tested on: HL-60(TB) leukemia
# Experiment: NCI-60 one-dose screen, 48 h (100 = growth as untreated, 0 = no growth, -100 = all killed)
# Settings: 10 µM unless noted
row,Compound,growth
1,O/N=C(\CSc1nnc(-c2c[nH]c3ccccc23)n1-c1ccccc1)c1ccc(Cl)cc1,-25.9% (active)
2,CC12CC[C@@H]3[C@]4(C)COC(c5cn[nH]c5-c5ccc(Cl)cc5)O[C@@H]4CC[C@@]3(C)[C@@H]1CC(C1=CCOC1=O)O2 (some centres undefined),3.37% (active)
3,O=C(CN1CCN(c2ncnc3c2cnn3-c2ccccc2)CC1)Nc1nncs1,-45.5% (active)
4,CN(C)CCOc1ccc(C(=O)C2[C@H](c3ccc(Cl)cc3)[C@@H](c3ccccc3)NC23C(=O)Nc2ccc(Br)cc23)cc1 (some centres undefined),-60.6% (active)
